# Source: PubChem (National Center for Advancing Translational Sciences (NCATS))
# JMJD2E inh = inhibitors of human JMJD2E histone demethylase. B2RXH2. JMJD2E catalytic domain, FDH-coupled NADH fluorescence (FDH is formaldehyde dehydrogenase). Potency, µM (top dose mostly 57.1 µM), most hits filed as inhibitors. 230,000 compounds, 1.6% hits. AID 2147; further: nearly all actives have a fitted effect of over 50% in size
# Target sequence (B2RXH2 1-337 limits assumed): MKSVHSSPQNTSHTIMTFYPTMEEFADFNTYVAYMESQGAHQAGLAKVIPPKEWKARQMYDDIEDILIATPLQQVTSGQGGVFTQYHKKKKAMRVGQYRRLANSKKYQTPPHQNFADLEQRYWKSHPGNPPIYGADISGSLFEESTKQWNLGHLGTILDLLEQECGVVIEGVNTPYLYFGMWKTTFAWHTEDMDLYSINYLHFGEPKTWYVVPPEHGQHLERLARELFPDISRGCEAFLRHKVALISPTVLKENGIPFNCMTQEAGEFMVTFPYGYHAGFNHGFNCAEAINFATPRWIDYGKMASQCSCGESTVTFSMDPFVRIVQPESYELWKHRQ
# ALDH1A1 inh = ALDH1A1 (human) enzyme inhibition | Purified ALDH1A1, NADH fluorescence, propionaldehyde substrate | Potency, µM (top dose mostly 75.3 µM), actives largely listed as inhibitors | 220,000 compounds, 7.3% hits | AID 1030
# HPGD inh = HPGD (human) dehydrogenase inhibition; Potency, µM, usual class: inhibitors; AID 894; 150,000 compounds, 4.3% hits; purified HPGD, NADH fluorescence kinetic, PGE2 substrate; P15428
# Target sequence (P15428 whole entry, looked up): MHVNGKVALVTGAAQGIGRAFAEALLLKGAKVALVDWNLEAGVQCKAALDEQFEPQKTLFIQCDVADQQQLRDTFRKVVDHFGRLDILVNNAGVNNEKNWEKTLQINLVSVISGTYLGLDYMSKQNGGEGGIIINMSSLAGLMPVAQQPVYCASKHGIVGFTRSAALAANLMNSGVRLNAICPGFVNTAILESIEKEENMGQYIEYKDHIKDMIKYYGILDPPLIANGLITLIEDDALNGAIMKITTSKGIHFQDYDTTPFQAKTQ
#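 20 nM HPGD preincubated 15 min at room temperature with compound in 50 mM Tris-HCl pH 8, 0.01% Tween 20. Started with 1 mM NAD+ and 30 uM prostaglandin E2; NADH fluorescence (360/450 nm) read 5 times over 30-s intervals, last minus first.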
# PNC inhibitor = inhibitors of perinucleolar compartment assembly; 140,000 compounds, 3.1% hits; PC3M PTB-GFP, PNC prevalence imaging, 16 h; active compounds read low; AID 2417; activity change (PNC), negative = inhibition, % at 10 µM;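 active means readout at or below -70, meaning at least 70% loss of cells showing the perinucleolar compartment, a nuclear body marking cancer cells; inconclusive means readout between -30 and a set limit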
#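 Read-out is percentage of cells bearing a perinucleolar compartment, from automated 20x imaging of fixed, Hoechst-stained PC3M PTB-GFP cells. Cells were seeded 4 h, then exposed 16 h to compound (23 nl of library stock) in duplicate plates.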
# A number is an active result; - = inactive; ? = inconclusive; . = not tested or not shown; [ ] = dose if it differs, or a comment. Most compounds without a hit are left out; they make up all but 11% or so of the library. Unless noted, the call rests on the fitted dose curve; in most records, active means well fitted inhibition curve with a large enough effect (not every such curve was filed as active); inconclusive means small, poorly fitted or top-dose-only effect, or another doubt; inactive means no such curve, though single readings can be large or run the other way.
SMILES,JMJD2E inh,ALDH1A1 inh,HPGD inh,PNC inhibitor
CC(=O)N(C)c1ccc(NC(=O)c2ccco2)cc1,-,-,-,-
CCOc1ccccc1-c1nn2c(Cc3ccccc3)nnc2s1,?,?,?,-
O=C(c1cc(C(F)(F)F)cc(C(F)(F)F)c1)N1CCC2(CC1)CN(c1ccccc1)C2,.,-,-,.
CCSC1=N/C(=C\c2ccc(C(=O)O)cc2)C(=O)S1,-,-,-,-
Cc1cccc(C(=O)NC(=S)Nc2ccccc2C(F)(F)F)c1,-,18µM,-,-
CC(C)C1Cc2c(sc3c2c(=O)n(-c2ccccc2)c2n[nH]c(=S)n32)CO1 (centres undefined),-,.,.,.
Cc1nn(C)c(C(=O)NNC(=S)NCC(C)C)c1Cl,-,-,-,-114
CC1CCc2cc(F)ccc2N1C(=O)CCl (centres undefined),-,0.141µM,.,.
Cc1ccc2[nH]c(=O)c(CN(Cc3ccc4c(c3)OCO4)Cc3nnnn3C3CCCC3)cc2c1,?,20µM,-,-
O=C(O)C/C(=C\c1ccccc1)C(=O)O,.,-[13.5 µM],-,.
Nc1nc2c(ncn2[C@@H]2O[C@H](COP(=O)(O)OP(=O)(O)O)[C@@H](O)[C@H]2O)c(=O)[nH]1,.,-,.,.
Cc1cc[n+](-c2[nH]c(=O)sc2/C=N/NC([S-])=Nc2ccccc2)cc1C,-,?,-,?
CCN(CC)S(=O)(=O)c1ccc(C(=O)Nc2cc3oc4ccccc4c3cc2OC)cc1,?,?,-,-
N#C/C(=N\Nc1ccccc1F)C(=N)N1CCCCC1,-,?,-,-85
O=C(c1cc(=O)[nH]c2ccccc12)N1CCN(c2ccccc2)CC1,-,?,.,.
O=C(CCc1ccc(S(=O)(=O)NCc2ccccc2)cc1)NCC1CCCO1 (centres undefined),-,-,-,-106
O=C(/C=C/Nc1cccc([N+](=O)[O-])c1)c1cccs1,-,14µM,-,-
O=C1C2C3C=CC(C4CC34)C2C(=O)N1/N=C/c1ccc([N+](=O)[O-])o1 (centres undefined),-,3.16µM,.,.
C[C@H](N[C@@H](C)COc1ccccc1)[C@H](O)c1ccc(O)cc1,-,-,-,.
Cn1cnnc1Sc1ccc(C(=O)NCCC23CC4CC(CC(C4)C2)C3)cc1[N+](=O)[O-],-,2.82µM,-,-
O=C(c1ccncc1)N1CCC2(CC1)CN(C(c1ccccc1)c1ccccc1)C2,.,-,-,.
O=C(N/N=C/C1CC=CCC1)c1cc(-c2cccnc2)nc2ccccc12 (centres undefined),-,-,.,.
Cc1scc(-c2n[nH]c(=S)n2Cc2ccccc2)c1C,-,-,?,-
COc1ccc(C(=O)/C(=C\c2ccco2)N2C=CC=CC2=C(C#N)C#N)cc1,?,?,?,-
CC(=O)c1nc(N2C(=O)CC(Cc3ccccc3)C2=O)sc1C (centres undefined),-,-,28µM,-
SMILES,JMJD2E inh,ALDH1A1 inh,HPGD inh,PNC inhibitor
CCCOc1ccc(N2C(=O)CC(SCCN)C2=O)cc1 (centres undefined),-,0.22µM,-,-
CCOc1ccccc1NC(=O)c1ccc(S(=O)(=O)N(C)C)cc1,-,14.1µM,-,-
Cc1noc2ncnc(Sc3ccc(Br)cc3)c12,-,?,.,.
Cc1scc(C(=O)Nc2ccon2)c1-c1ccccc1,-,28µM,-,?
O=c1[nH]c(CN2CCN(c3ccccc3Cl)CC2)nc2ccsc12,-,-,-,-
CC(C)c1cc(NC(=O)CSc2nnc(-c3ccccc3F)n2C)on1,-,?,-,-100
C/C=C/COC(=O)c1[nH]c2c(c1C)C(=O)CC(c1ccco1)C2 (centres undefined),-,?,-,-102
COCCCNC(=O)CC(C)c1ccccc1 (centres undefined),-,-,16µM,-
CCOP(=O)(OCC)C(C#N)=C1SCN(c2ccc(Cl)cc2)CS1,-,-,20µM,-
O=C(c1ccc(Cl)cc1)c1oc2ccccc2c1CS(=O)c1ccc(Cl)cc1 (centres undefined),-,3.98µM,-,?
CCOc1ccc(C(=O)/C=C/c2ccc(OC)c(OC)c2)cc1,?,-,.,.
CCOC(=O)C(NCCc1ccccc1F)(NC(C)=O)C(F)(F)F (centres undefined),-,-,-,-
CSc1sc(C(=O)NN)c2c1C1(CCC2)SCCS1,-,0.447µM,.,.
Cc1cccc2nc(-c3cccc(NC(=O)c4ccc(Cl)cc4)c3)cn12,-,-,-,-
COc1ccc(CCN(C)Cc2nc(Cc3ccc(OC)c(OC)c3)no2)cc1OC,?,-,.,.
CCOc1ccc(C(=O)NC(=S)Nc2ccccc2N2CCC(C)CC2)cc1[N+](=O)[O-],-,?,-,?
Clc1ccc(-c2nnc(SCc3ccon3)o2)c(Cl)c1,-,-,?,?
CC1(C)CC(=O)C(CC(=O)Nc2ccc(S(N)(=O)=O)cc2)=C(O)C1,-,?,-,-90
O=[N+]([O-])c1cccc(COc2ncnc3cc([N+](=O)[O-])ccc23)c1,-,?,.,.
COc1ccc(-n2c(=O)cnc3cnc(Oc4cccc(Cl)c4)nc32)cc1,.,?,-,.
O=C1CC(N2CCCCCC2)C(=O)N1c1ccc(F)cc1 (centres undefined),-,13µM,.,.
CCCn1cnc2c(sc3nc4c(cc32)CSC(C)(C)C4)c1=O,-,0.562µM,-,?
Cc1cc(O)c2c(c1O)C(=O)c1c(O)cc(C)c(O)c1C2=O,?,-,-,.
COC(=O)c1sccc1NC(=O)CSc1ccccc1NS(=O)(=O)c1ccc(Cl)cc1,-,13µM,-,-
Clc1ccc(-c2nnc3n2CCCC3)cc1,-,-,-,-
SMILES,JMJD2E inh,ALDH1A1 inh,HPGD inh,PNC inhibitor
Cc1ccccc1NC(=O)CSc1nc2cc3c(cc2cc1C)CCC3,-,-,-,-
COc1ccc(N2C(=O)CC(N3CCCCC3)C2=O)cc1 (centres undefined),-,18µM,.,.
S=c1[nH]nc(-c2ccncc2)n1Cc1ccccc1,-,-,-,?
C=CCN(CC=C)C(=S)NC(=O)c1ccc(OC)c(Br)c1,-,?,-,-86
COCCCNC(=O)/C(C#N)=C1\N=C(NC(=O)c2cccs2)c2ccccc21,-,4µM,.,.
O=c1cc(CSc2ccccc2)[nH]c(=S)[nH]1,-,28.2µM,-,-
CC(C)(O)C1CC[C@@]2(C)C3CCC4[C@@]5(C)CCCC(C)(C)C5C(O)C[C@]4(C)[C@]3(C)CC[C@@H]12 (some centres undefined),-,-,-,.
CCC(=O)N(CC)C1=C(O)c2ccccc2C(=O)C1=O,-,22µM,13µM,?
FC(F)(F)c1ccccc1-c1nccc(NCCN2CCOCC2)n1,.,-,.,.
O=C(NCc1ccccc1)c1cccc(COc2cc(Cl)ccc2Cl)c1,-,-,-,?
Clc1ccc2c(NCc3ccco3)ncnc2c1,-,-,-,-
COc1ccc(S(=O)(=O)/N=C2/NC(=O)/C(=C\c3ccco3)S2)cc1,-,18µM,28µM,-
Cc1cc(C(=O)Nc2ccccc2C(F)(F)F)no1,-,-,-,-
CCSc1ccccc1C(=O)Nc1nncs1,-,?,?,-
CC1CCN(CC(=O)Nc2ccc(N3CCCCCC3)cc2)CC1,22µM,?,.,.
CC(C)N1CN(c2ccccc2)C(=S)N(c2ccccc2)C1,-,.,.,.
CC(=O)N1CC=CC1(CC(C)C)C(=O)NCC1CC1 (centres undefined),-,-,-,.
CCN(CC)C(=O)CSc1nc2cc3c(cc2c(=O)n1Cc1ccco1)OCO3,-,0.891µM,.,.
CCCCCCOc1ccc(NC(=O)CC2C(=O)N(CC)C(=S)N2Cc2ccco2)cc1 (centres undefined),-,-,-,-
